High-throughput results (PubChem BioAssay)
Compounds with a hit are over-represented: about 19% of the library has one in this group of screens.
TDP1 block = inhibitors of human tyrosyl-DNA phosphodiesterase TDP1; Potency, µM (doses to about 130 µM), actives largely listed as inhibitors; recombinant TDP1, AlphaScreen DNA substrate cleavage; 350,000 tested, 0.28% active; AID 485290; note: nearly all actives have a fitted effect of over 40% in size
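E. coli-derived human Tdp1, 1 nM final. Cpd preinc 15 min RT; substrate 15 nM final, 5 min RT; AS bead mix 10 ug/ml final, 10 min RT. Signal loss = tyrosine-FITC cleavage. No-enzyme wells = max signal.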
RORg inh = ROR gamma (mouse) transcription inhibition | Drosophila S2 Gal4-RORgamma UAS-luciferase reporter, 20 h | 310,000 tested, 5.4% active | Potency, µM (doses to about 53.6 µM), hits mostly inhibitors; note: nearly all actives have a fitted effect of over 60% in size
Target sequence (P51450 whole entry, looked up, the tested form may be a part): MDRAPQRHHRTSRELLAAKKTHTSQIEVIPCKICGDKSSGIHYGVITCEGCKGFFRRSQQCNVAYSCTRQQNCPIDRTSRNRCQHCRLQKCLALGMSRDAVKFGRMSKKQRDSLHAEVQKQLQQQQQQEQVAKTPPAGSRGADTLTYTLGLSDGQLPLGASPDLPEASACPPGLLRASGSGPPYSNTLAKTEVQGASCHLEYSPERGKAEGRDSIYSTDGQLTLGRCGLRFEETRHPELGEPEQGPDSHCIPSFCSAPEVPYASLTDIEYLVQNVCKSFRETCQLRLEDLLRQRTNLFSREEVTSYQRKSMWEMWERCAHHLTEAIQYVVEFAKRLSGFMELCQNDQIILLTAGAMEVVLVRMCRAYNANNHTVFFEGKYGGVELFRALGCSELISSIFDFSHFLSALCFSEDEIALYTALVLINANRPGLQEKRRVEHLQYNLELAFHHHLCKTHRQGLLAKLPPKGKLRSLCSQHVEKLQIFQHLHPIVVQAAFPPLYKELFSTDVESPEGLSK
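Drosophila Schneider cells stably carrying a metallothionein-driven Gal4 DBD–ROR gamma fusion and a UAS-Photinus luciferase reporter were exposed to compound for 1 hr, then induced with copper sulfate (700 uM final) for 20 hr at ambient temperature before luminescence reading.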
TDP1 cell CPT = DT40-hTDP1 cell growth loss with CPT; 420,000 tested, 12% active; Potency, µM (series often up to 46.2 µM), hits mostly inhibitors; chicken DT40 Tdp1-/-;hTDP1 cells + 20 nM CPT, ATP luminescence, 48 h; AID 686979; note: nearly all actives have a fitted effect of over 55% in size
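Cell growth measured by CellTiter-Glo luminescence after a minimum 48 h, 37 C compound exposure with 20 nM CPT in Tdp1-knockout DT40 cells stably expressing hTDP1, seeded 400/well; qHTS titration format.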
TDP1 cell noCPT = qHTS for Inhibitors of human tyrosyl-DNA phosphodiesterase 1 (TDP1): qHTS in cells in absence of CPT | Potency, µM (series often up to 46.2 µM), most hits filed as inhibitors | 420,000 tested, 15% active | DT40 Tdp1-/- hTDP1 cells, no CPT, ATP luminescence, 48 h; note: nearly all actives have a fitted effect of over 55% in size
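Readout: luminescence from CellTiter-Glo after 30 min in the dark at RT. Cells: DT40 Tdp1-/- with stable hTDP1, 400/well. Exposure: compounds alone, ≥48 hr, 37 °C.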
Gal4-VP16 FLuc = inhibits Gal4-VP16 luciferase reporter, ROR gamma counter-screen | 310,000 tested, 3.5% active | Potency, µM (highest dose often 53.6 µM), actives largely listed as inhibitors | Drosophila S2 Gal4-VP16 UAS-luciferase, luminescence, 20 h;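 note: Gal4-VP16 expression switched on by copper sulfate through the metallothionein promoter; nearly all actives have a fitted effect of over 50% in size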
Numbers stand for hits; 0 = inactive; ? = inconclusive; - = no result given; [ ] = remark or other dose. Calls come from the whole dose curve; as a rule, active = well fitted curve in the direction sought with a large enough effect; inconclusive = small, poorly fitted or top-dose-only effect, or another doubt; inactive = no such curve, though single readings can be large; an effect the other way counts as inactive or inconclusive.

SMILES	TDP1 block	RORg inh	TDP1 cell CPT	TDP1 cell noCPT	Gal4-VP16 FLuc
CCC/C=C/c1ccc(CN2C(CC(C)C)C(=O)N(Cc3cn(CCOCOC)nn3)CCS2(=O)=O)cc1 (stereo unspecified)	-	-	0	0	-
COC(=O)c1sc2cc(C(F)(F)F)cnc2c1-c1ccccn1	-	0	0	0	0
COc1ccccc1N1CCN(c2ccc(-c3nc(-c4ccccc4)no3)cc2[N+](=O)[O-])CC1	0	-	12µM	9.2µM	-
Cc1ccc(C)c(CNC(=O)c2ccc3c(c2)nc2n3CCOC2)c1	0	-	0	0	-
COc1ccccc1CNC(=O)C1CCN(S(=O)(=O)c2cn(C)cn2)CC1	0	-	0	?	-
C/C(=N\Nc1cc(C)nc(-c2ccccc2)n1)c1cccc([N+](=O)[O-])c1	0	?	21µM	?	0
CC1(C)CC(=O)C=C(C(=O)N2CCCC(CCC(=O)NCc3ccccc3F)C2)O1 (stereo unspecified)	0	0	0	0	0
Cn1c(C(=O)N2CCN(c3ccc(F)cc3)CC2)cc2ccccc21	-	0	0	?	0
COC(=O)c1ccc(COc2ccccc2/C=C(\C#N)C(=O)Nc2c(C)cc(C)cc2C)cc1	0	?	8.2µM	10µM	?
COc1cc(C(=O)NC(C)Cc2cccs2)cc(OC)c1OC (stereo unspecified)	0	0	0	0	0
CCn1cc(C(=O)NCc2ccccc2OC)c(=O)c2cc(S(=O)(=O)N3CCCCC3)ccc21	0	-	18µM	?	-
COC(=O)CSc1nc(NC(C)=O)nc(C)c1Br	0	0	0	0	0
COc1cc(C2Nc3cccc4cccc(c34)N2)ccc1OC(C)=O	0	0	16µM	16µM	0
CC(C)(C)c1ccc(OCc2ccc(C(=O)N/N=C3\CC4CC=CC34)cc2)cc1 (stereo unspecified)	0	7.9µM	13µM	15µM	4.5µM
Nc1nc2c(s1)CCc1c-2cnn1-c1ccccc1	0	0	15µM	13µM	0
COCC(=O)Nc1ccccc1C(=O)NC(C)C	0	0[0.365 µM]	0	0	-
O=c1c2cc(F)ccc2sn1-c1ccccc1	0	-	1.8µM	2.1µM	-
CCOC(=O)c1sc2nc(-c3ccco3)c3c(c2c1N)CC(C)(C)OC3	0	?	21µM	21µM	?
COc1ccc(-c2sc3ccc(OC)cc3c2C#CCCO)cc1	-	0	?	?	0
CCCCn1nc(C(=O)N[C@@H](CCSC)c2nc3ccccc3[nH]2)c2ccccc2c1=O	0	0	25.9µM	?	0
CN(C)S(=O)(=O)c1ccc(Nc2nc(C3CC3)nc3c2nnn3Cc2ccccc2Cl)cc1	0	0	9.2µM	8.2µM	4µM
CCOC(=O)c1sc2nc(N3CCOCC3)c3c(c2c1N)CCN(Cc1ccccc1)C3	0	0	?	?	0
Cc1nc2cccnc2n1C1CCN(C(=O)Nc2ccc(Cl)cc2)CC1	0	-	?	?	-
Cc1cccc(OCC(=O)OCC(=O)N2CCN(C(=O)c3ccco3)CC2)c1C	-	-	0	0	-
O=C(Nc1ccnn1C1CCN(C2CCCCC2)CC1)c1ccccc1	0	0	?	0	0
SMILES	TDP1 block	RORg inh	TDP1 cell CPT	TDP1 cell noCPT	Gal4-VP16 FLuc
Cc1ccccc1-c1nn(-c2ccc(F)cc2F)cc1CNCCN(C)C	0	?	0	0	0
Cc1ccsc1C1Nc2ccc3ncccc3c2C2=C1C(=O)CC(C)(C)C2 (stereo unspecified)	0	?	13µM	?	0
Nc1cc(=O)[nH]c(SCc2ccc(Cl)cc2Cl)n1	-	0	8.2µM	7.3µM	?
COc1cc(C2C(C(=O)c3ccco3)=C(O)C(=O)N2CCc2ccccc2)ccc1O (stereo unspecified)	0	0	0	0	0
CC1(C)C2CCC(C2)C1(C)NC(=O)CN1CCN(Cc2ccccc2)CC1 (stereo unspecified)	-	0	?	?	0
CCN1CCN(c2ncnc3scc(-c4ccc(C)c(C)c4)c23)CC1	0[0.0935 µM]	0	?	18µM	0
COc1ccc(N2CCN(C(=O)CNC(=O)Cc3ccc(Cl)cc3)CC2)cc1	0	0	5.2µM	5.8µM	0
C[C@H](NCc1c[nH]c2ccccc12)c1ccccc1	-	?	20.6µM	?	0
COc1ccc(CNn2c(C)nc3ccccc3c2=O)cc1	0	0	0	?	0
CCOC(=O)c1ccc(N2C(=O)c3n[nH]c(C)c3C2c2ccccn2)cc1 (stereo unspecified)	0	0	0	0	0
CSc1ccc(CCNC(=O)Cn2ccc3cc(S(=O)(=O)N4CCCCCC4)ccc32)cc1	0	-	15µM	?	-
CN(CCCC(=O)Nc1ccccc1)S(=O)(=O)c1ccc(Cl)cc1	-	0	0	0	0
Cc1nc(SCC(=O)Nc2ccc(Cl)cc2[N+](=O)[O-])nc(C)c1C	0	0	0	?	0
C=C(CC[C@]12OC(C(=O)O)C(O)(C(=O)O)C(C(=O)O)(O1)C(OC(=O)/C=C/[C@@H](C)C[C@@H](C)CC)C2O)[C@@H](OC(C)=O)[C@H](C)Cc1ccccc1 (stereo partly specified)	-	-	8.9µM	7.9µM	-
CCOC(=O)C1=C(C)NC(C)=C(C(=O)OCC)C1C(=O)OCC(=O)NC1CCCCC1	0	-	26µM	23µM	-
O=C(CCCC(=O)N(CC(=O)NC1CCCC1)Cc1ccccc1)Nc1ccccn1	0	0	0	0	0
Cc1onc(-c2ccccc2Cl)c1C(=O)NC(=S)NCc1cccnc1	0	0	0	0	0
CCn1nnc(-c2ccccc2NC(=O)c2cc(OC)c(OC)c(OC)c2)n1	0	0	?	15µM	0
NS(=O)(=O)c1ccc(NC(=S)N2CCN(Cc3ccc4c(c3)OCO4)CC2)cc1	0	?	?	?	0
CCOc1ccc(NC(=O)Cn2c(=O)n(CCCS(=O)(=O)C3CCCCC3)c(=O)c3ccccc32)cc1	0[12.3 µM]	-	?	?	-
CC(C)NC(=O)N(C)C[C@@H]1Oc2cc(Br)ccc2S(=O)(=O)N([C@@H](C)CO)C[C@H]1C	-	-	0	0	-
Cn1c(=O)oc2cc(S(=O)(=O)NCc3ccc(C(=O)O)cc3)ccc21	0	0	0	0	0
Cc1ccccc1N=CC1=C(O)c2ccccc2C1=O	0	0.2µM	?	16µM	1.3µM
CSc1nsc(SCc2ccc(Cl)cc2)n1	0	0	0	0	0
CCCC(NC(=O)c1ccc(Br)o1)c1nc2ccccc2[nH]1 (stereo unspecified)	0	-	16.4µM	?	-
COc1ccc(NC(C)=O)cc1S(=O)(=O)NC(Cc1ccccc1)C(=O)NC(C)c1ccccn1 (stereo unspecified)	-	-	0	0	-
CC1=C(C(=O)N(C(C)C)C(C)C)CC(CC(=O)NC2CCCCC2)C(=O)N1Cc1ccc(C(C)(C)C)cc1 (stereo unspecified)	-	-	14.6µM	20.6µM	-
CC(C)O/C(=N\S(=O)(=O)c1ccc(Cl)cc1)c1ccccc1	0	0	0	0	0
C=CCN1C(=NC(=O)COc2ccc(Cl)cc2)SC2CS(=O)(=O)CC21 (stereo unspecified)	0	0	0	0	0
CS(=O)(=O)N1CCN(c2ccccc2NC(=O)c2cccnc2Cl)CC1	0	0	0	0	0
